For experiment [1], the system named is TRPC4 beta (transient receptor potential cation channel C4), mouse. Nature of the experiment: TRPC4 cation channel opening, retest – cell-based, Fluo4 calcium, HEK293 TRPC4beta/mu-opioid, duplicates, 10 µM, confirmation (AID 2426;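 active = fluorescence ratio normalized to control raised more than 50% in primary screen plus both repeat runs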;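 for activation: percent rise of integrated ratio over buffer wells lacking compound which define 0%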). Particulars: Fluo4 calcium fluorescence, at 10 µM; hits give high values.
In experiment [2] the test system is transient receptor potential cation channel C4 beta (TRPC4), mouse. Nature of the experiment: TRPC4 cation channel opening, second retest – cell-based, second round, Fluo4, HEK293 TRPC4beta/mu-opioid, 1 µM, confirmation (AID 2461;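 active = primary screen active and over 50% activation in each of two duplicate runs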;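 for activation: 0% = wells without test compound as baseline of integrated fluorescence ratio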). The following applies: Fluo4 calcium fluorescence, at 1 µM; hits give high values.
In experiment [3] the test system is TRPC4 (transient receptor potential cation channel C4 beta), mouse. Nature of the experiment: potentiation of DAMGO EC20 TRPC4 response – cell-based, second round, Fluo-4, HEK293 TRPC4beta/mu-opioid, 1 µM, confirmation (AID 2554;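 active = primary screen hit whose fluorescence ratio, in both repeats, exceeds the weak agonist control mean by 3 SD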). Particulars: DAMGO EC20, Fluo-4 calcium flux, at 1 µM; hits give high values. (In general: Calcium flux is commonly read through the fluorescence of an indicator in the cells.)

The test system of experiment [4] is TRPC4 beta (transient receptor potential cation channel C4), mouse. Nature of the experiment: potentiation of DAMGO EC20 TRPC4 response – cell-based, Fluo-4, HEK293 TRPC4beta/mu-opioid, confirmation (AID 2555;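 active = primary screen hit whose calcium fluorescence ratio, in both repeats, exceeds the weak agonist control mean by 3 SD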). Particulars: DAMGO EC20, Fluo-4 calcium flux, at 10 µM; hits give high values.
Experiment [5] deals with Short transient receptor potential channel 4 (Mus musculus) (UniProt Q9QUQ5). Nature of the experiment: blockers of DAMGO-evoked TRPC4 calcium flux – cell-based, Fluo4, HEK293 TRPC4beta/mu-opioid, confirmation (AID 2636;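 active = calcium signal cut by more than 3 SD below the full-agonist control yet still positive, in both repeats and the earlier primary screen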). Particulars: at 10 µM; hits give high values.
Chain of Short transient receptor potential channel 4 (Mus musculus) (Q9QUQ5 whole entry, looked up): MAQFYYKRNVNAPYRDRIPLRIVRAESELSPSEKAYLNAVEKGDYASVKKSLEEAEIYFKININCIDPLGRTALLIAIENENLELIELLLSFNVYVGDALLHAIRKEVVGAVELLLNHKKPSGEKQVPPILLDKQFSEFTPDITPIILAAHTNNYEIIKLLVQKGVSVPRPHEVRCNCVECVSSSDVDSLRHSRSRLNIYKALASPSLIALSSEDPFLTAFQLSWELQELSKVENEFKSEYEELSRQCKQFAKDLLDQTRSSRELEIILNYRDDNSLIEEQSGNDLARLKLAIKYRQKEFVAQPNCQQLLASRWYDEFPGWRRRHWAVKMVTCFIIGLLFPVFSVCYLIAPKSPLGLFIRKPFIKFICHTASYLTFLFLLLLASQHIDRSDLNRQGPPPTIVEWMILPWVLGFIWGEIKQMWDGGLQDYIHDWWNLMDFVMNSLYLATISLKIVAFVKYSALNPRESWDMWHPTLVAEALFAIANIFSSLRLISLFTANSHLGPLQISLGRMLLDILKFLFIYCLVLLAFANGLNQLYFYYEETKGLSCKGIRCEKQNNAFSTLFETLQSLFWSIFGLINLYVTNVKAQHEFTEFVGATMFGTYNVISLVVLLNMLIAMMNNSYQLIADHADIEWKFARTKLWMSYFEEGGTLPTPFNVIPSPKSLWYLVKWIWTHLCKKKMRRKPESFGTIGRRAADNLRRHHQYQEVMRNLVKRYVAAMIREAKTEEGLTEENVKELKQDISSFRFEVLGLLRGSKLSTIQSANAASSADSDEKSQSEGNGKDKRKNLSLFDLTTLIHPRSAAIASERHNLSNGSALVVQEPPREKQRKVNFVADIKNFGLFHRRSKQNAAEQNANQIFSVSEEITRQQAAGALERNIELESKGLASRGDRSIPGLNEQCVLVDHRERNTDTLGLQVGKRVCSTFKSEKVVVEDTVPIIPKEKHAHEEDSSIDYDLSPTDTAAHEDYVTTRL
For experiment [6] the target is unchanged. Nature of the experiment: blockers of DAMGO-evoked TRPC4 calcium flux – cell-based, second round, Fluo4, HEK293 TRPC4beta/mu-opioid, 1 µM, confirmation (AID 2637;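 active = calcium signal ratio cut to more than 3 SD under the fully stimulated control mean yet still positive, in both repeats and the primary screen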). Particulars: at 1 µM; hits give high values.
For experiment [7] the target is unchanged. As to the kind of experiment: potentiation of DAMGO-evoked TRPC4 calcium signal – cell-based, HEK293 TRPC4/mu-opioid, Fluo-4 calcium, EC20 DAMGO, dose response (AID 434941;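 active = earlier screen potentiator hit that boosts the TRPC4 ion channel at some dose, with a dose response; inactive = no potentiation, no dose response, or not a prior hit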;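 note: calcium entry triggered by an EC20 dose of DAMGO at the co-expressed mu-opioid receptor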).
The target is the same in experiment [8]. Nature of the experiment: block of DAMGO-driven TRPC4 calcium entry – cell-based, HEK293 TRPC4/mu-opioid, Fluo-4 calcium, dose response (AID 434942).
In experiment [9] the target is Short transient receptor potential channel 6 (Mus musculus) (UniProt Q61143). Nature of the experiment: TRPC6 blockade by TRPC4 inhibitor hits – cell-based, HEK293, membrane potential dye, duplicate, selectivity assay for TRPC4 inhibitor project, confirmation (AID 434948;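 active = active in primary screen and both duplicates, each dropping signal beyond three positive-control SD with fluorescence still positive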). The following applies: HEK293 TRPC6, membrane potential dye fluorescence, at 10 µM, stimulated with maximal-effect acetylcholine; hits give high values.
Chain of Short transient receptor potential channel 6 (Mus musculus) (Q61143 whole entry, looked up): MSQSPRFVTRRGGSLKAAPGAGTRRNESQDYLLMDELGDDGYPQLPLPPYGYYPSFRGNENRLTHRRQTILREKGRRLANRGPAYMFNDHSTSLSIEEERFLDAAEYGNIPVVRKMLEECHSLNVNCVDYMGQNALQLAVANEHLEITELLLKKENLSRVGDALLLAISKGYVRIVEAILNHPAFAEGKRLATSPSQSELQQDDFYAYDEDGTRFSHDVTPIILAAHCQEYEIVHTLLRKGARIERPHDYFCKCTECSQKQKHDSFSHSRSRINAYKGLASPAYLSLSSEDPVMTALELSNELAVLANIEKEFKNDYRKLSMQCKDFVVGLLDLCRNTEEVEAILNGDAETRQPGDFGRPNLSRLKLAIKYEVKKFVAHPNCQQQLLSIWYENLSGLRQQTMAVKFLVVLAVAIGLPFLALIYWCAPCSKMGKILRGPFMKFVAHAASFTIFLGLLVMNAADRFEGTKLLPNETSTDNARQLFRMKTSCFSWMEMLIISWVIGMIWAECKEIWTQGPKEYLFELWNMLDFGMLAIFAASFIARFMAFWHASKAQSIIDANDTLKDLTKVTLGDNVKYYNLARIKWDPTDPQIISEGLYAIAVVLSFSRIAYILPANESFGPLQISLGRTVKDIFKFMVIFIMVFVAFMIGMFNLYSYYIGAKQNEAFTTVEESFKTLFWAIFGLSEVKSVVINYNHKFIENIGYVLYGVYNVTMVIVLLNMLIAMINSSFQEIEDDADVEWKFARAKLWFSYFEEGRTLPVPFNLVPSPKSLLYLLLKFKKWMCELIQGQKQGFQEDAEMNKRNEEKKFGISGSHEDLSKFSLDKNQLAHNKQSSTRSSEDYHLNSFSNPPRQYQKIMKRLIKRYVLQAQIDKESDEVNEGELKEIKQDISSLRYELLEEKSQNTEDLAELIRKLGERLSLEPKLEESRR

For experiment [10] the target is unchanged. Nature of the experiment: TRPC6 opening by TRPC4 activator hits – cell-based, HEK293, membrane potential dye, duplicate, selectivity assay for TRPC4 activator project, confirmation (AID 434950;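 active = membrane potential signal rise above negative control mean plus 3 SD in both duplicates, also active in the earlier TRPC4 screen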;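 for activation: 0% = buffer only wells and 100% = acetylcholine maximal-effect wells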). Particulars: HEK293 TRPC6, membrane potential fluorescence, at 10 µM; activation: hits give high values; outcome: activation.
For experiment [11] the target is unchanged. Nature of the experiment: positive modulators of mouse TRPC6 channel – HEK293 cells, membrane potential dye, duplicate, selectivity assay for TRPC4 potentiator project, confirmation (AID 434952;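 active = compound raising the membrane signal above positive-control mean plus 3 SD in both repeats, and a primary screen hit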). The following applies: HEK293 TRPC6, membrane potential dye fluorescence, at 10 µM, maximal acetylcholine added after compound; hits give high values.
Experiment [12] deals with Short transient receptor potential channel 4 (Mus musculus) (UniProt Q9QUQ5). As to the kind of experiment: calcium flux activators in TRPC4/5HT1a cells, counter-screen for TRPC4 activator project, cell-based, second counter screen, HEK293 TRPC4/5HT1a, Fluo-4 (AID 434977;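 active = calcium signal rise above buffer-control mean plus 5 SD in both duplicates, and also a hit in the primary screen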;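 for activation: plate controls were assay buffer for no effect and maximal serotonin response for full effect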). The following applies: Fluo-4 calcium flux, at 10 µM; hits give high values.
Experiment [13] can be described thus: serotonin-gated TRPC4 signal block – cell-based, second counter screen, HEK293 TRPC4/5HT1a, Fluo-4, counter-screen for TRPC4 inhibitor project, confirmation (AID 434978;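 active = primary screen active whose calcium signal fell more than 3 SD beyond the full-serotonin control mean in both duplicate plates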;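 note: serotonin given first at submaximal then at maximal dose after compound preincubation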). Particulars: Fluo-4 calcium flux, at 10 µM, serotonin added to trigger calcium flux; hits give high values. For orientation: A counterscreen serves to expose hits that act by an unwanted route or on another target.

The test system of experiment [14] is TRPC4 (mouse), co-expressed with 5HT1a in HEK293. Nature of the experiment: enhancement of serotonin-evoked TRPC4 response – cell-based, second counter screen, HEK293 TRPC4/5HT1a, Fluo-4, counter-screen for TRPC4 potentiator project, confirmation (AID 434979;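 active = signal rise over 3 SD above mean of control wells given weak agonist, in both repeats and first screen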). Particulars: Fluo-4 calcium flux, at 10 µM, serotonin added at its EC20 dose; hits give high values.
Experiment [15] is described as follows: nonspecific calcium rise without TRPC4 – cell-based, HEK293 mu-opioid receptor line, counter-screen for TRPC4 activator project, confirmation (AID 449723;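 active = hit in primary screen, with calcium signal over 5 SD above buffer well mean in both duplicates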;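 note: counter screen cells carry the mu-opioid receptor alone and lack TRPC4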). The following applies: HEK293 mu-opioid cells, Fluo-4 calcium fluorescence, at 10 µM; hits give high values.
Experiment [16] in a line: nonspecific potentiation of DAMGO calcium response – cell-based, HEK293 mu-opioid receptor line, counter-screen for TRPC4 allosteric potentiator project, confirmation (AID 449724;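 active = calcium signal rise more than 3 SD above the low-dose agonist control mean, in both duplicate plates and the primary screen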;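 note: HEK293 cells carrying mu-opioid receptor only with no TRPC4 channel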). The following applies: HEK293 mu-opioid receptor cells, Fluo-4 calcium flux, at 10 µM, compound added before EC20 DAMGO stimulus; hits give high values.
Experiment [17] can be described thus: nonspecific flux increase, KCNQ1-free cells – parental CHO cells, counter-screen for KCNQ1 potentiator project (AID 493006;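 active = duplicate-averaged activation above buffer control mean plus 5 SD of those controls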;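 note: fluorescence ratio of max minus min over baseline after K+ and Tl+ depolarization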). Particulars: parental CHO-K1 cells, FluxOR thallium flux, at 10 µM; hits give high values.
Experiment [18] deals with Potassium voltage-gated channel subfamily KQT member 1 (Homo sapiens) (UniProt P51787). Nature of the experiment: enhancement of KCNQ1 channel thallium flux – FluxOR thallium flux, CHO cells, duplicates, confirmation (AID 493007;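 active = potentiation averaged over duplicate wells exceeding buffer-only control mean by more than 3 SD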;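 for outcome: cells depolarized by a potassium plus thallium sulfate stimulus after compound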;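 for potentiation: 0% = buffer-only wells and 100% = R-L3 activator control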). Particulars: KCNQ1 cell line, FluxOR thallium flux fluorescence, at 10 µM; hits give high values, % of reference activator effect, buffer zero.
Chain of Potassium voltage-gated channel subfamily KQT member 1 (Homo sapiens) (P51787 whole entry, looked up): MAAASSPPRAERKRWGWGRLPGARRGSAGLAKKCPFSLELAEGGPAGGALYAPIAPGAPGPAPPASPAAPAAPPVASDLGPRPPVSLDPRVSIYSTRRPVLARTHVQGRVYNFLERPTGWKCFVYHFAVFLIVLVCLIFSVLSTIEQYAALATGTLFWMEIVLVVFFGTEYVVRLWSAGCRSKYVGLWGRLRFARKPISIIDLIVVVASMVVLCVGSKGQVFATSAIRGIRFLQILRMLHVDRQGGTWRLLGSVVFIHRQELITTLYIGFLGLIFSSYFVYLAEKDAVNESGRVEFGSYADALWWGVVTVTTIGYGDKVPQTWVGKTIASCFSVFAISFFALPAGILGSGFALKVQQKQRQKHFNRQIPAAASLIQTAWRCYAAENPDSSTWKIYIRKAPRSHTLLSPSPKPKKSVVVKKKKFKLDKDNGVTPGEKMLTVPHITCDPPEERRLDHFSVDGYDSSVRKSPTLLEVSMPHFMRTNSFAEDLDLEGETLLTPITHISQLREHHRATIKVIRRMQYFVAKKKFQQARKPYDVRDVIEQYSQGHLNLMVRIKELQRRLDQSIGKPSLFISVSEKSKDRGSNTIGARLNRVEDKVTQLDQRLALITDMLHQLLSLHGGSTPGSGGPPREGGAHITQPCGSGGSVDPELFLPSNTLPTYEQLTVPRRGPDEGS
The target of experiment [19] is Potassium voltage-gated channel subfamily KQT member 2 (Rattus norvegicus) (UniProt O88943). Nature of the experiment: KCNQ2 thallium flux enhancement – KCNQ2-CHO-K1 cells, selectivity assay for KCNQ1 potentiator project (AID 493009;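 active = mean duplicate potentiation above the buffer control mean plus 5 SD of buffer wells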;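 note: assay conditions were tuned for KCNQ1 rather than KCNQ2 modulators; signal is max minus min fluorescence divided by baseline after thallium stimulus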). Particulars: FluxOR thallium flux fluorescence, at 10 µM; hits give high values, scaled: buffer 0, activator control 100.
Chain of Potassium voltage-gated channel subfamily KQT member 2 (Rattus norvegicus) (O88943 whole entry, looked up): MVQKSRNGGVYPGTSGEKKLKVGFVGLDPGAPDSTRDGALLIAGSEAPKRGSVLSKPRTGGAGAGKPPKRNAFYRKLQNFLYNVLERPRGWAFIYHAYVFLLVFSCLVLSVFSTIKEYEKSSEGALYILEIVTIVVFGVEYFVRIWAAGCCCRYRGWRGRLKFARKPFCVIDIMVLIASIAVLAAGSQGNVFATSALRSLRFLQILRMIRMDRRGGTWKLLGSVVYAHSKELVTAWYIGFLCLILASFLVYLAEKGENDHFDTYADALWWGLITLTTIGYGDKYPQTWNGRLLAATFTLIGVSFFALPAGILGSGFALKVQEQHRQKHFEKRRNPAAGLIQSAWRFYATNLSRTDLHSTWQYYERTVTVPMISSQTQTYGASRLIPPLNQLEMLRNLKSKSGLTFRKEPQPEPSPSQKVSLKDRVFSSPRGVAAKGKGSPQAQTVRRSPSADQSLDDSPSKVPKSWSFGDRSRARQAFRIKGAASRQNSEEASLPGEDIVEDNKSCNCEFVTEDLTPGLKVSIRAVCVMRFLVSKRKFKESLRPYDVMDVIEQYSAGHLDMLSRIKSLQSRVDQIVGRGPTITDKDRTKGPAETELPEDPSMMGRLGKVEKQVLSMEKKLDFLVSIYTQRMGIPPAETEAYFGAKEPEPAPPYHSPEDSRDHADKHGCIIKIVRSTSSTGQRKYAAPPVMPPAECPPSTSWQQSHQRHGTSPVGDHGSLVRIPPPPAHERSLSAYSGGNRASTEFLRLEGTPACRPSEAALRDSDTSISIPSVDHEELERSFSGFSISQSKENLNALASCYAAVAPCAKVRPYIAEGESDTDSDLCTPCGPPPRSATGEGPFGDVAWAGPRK
Experiment [20] has as its target Potassium voltage-gated channel subfamily KQT member 1 (Homo sapiens) (UniProt P51787). As to the kind of experiment: KCNQ1 activators by electrophysiology – IonWorks patch clamp, KCNQ1-CHO cells, orthogonal assay for KCNQ1 potentiator project, confirmation (AID 493184;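 active = current rise at least 3 SD above the untreated control mean in each of two repeat wells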). The following applies: automated patch clamp current, at 10 µM; hits give high values.

For part of these data: Results with a measured potency or affinity are listed apart. Calls of active or inactive are those of the source.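 Rule for the calls, unless noted: active = primary screen inhibitor hit that blocks the TRPC4 channel at some tested dose, yielding a dose curve; inactive = the rest.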

For the compound `CCn1c(=O)cc(OCC(=O)NCCCN2CC(C)CC(C)C2)c2ccccc21` (stereo not given), the activation in [1] is 80% (active); in experiment [2], 73% (active); in experiment [12], 17.3% (active). The outcome in experiment [3], in [4], in experiment [5], in experiment [6], in experiment [7] and in experiment [8] was inactive. Besides, the compound was called inactive in experiment [9], in [10], in experiment [11], in experiment [13], in experiment [14] and in experiment [15]. Besides, the result in experiment [16] was inactive.
For the compound `COc1ccc(-c2cc(C(=O)NCC(c3ccccc3)N(C)C)c3ccccc3n2)cc1OC` (stereo not given), the activation in [1] is 98% (active). For the same compound, the outcome in experiment [2], in [3], in [4], in [5], in experiment [6] and in experiment [7] was inactive. Further, the outcome in [8], in experiment [9], in experiment [10], in experiment [11], in experiment [12] and in experiment [13] was inactive. The outcome in experiment [14], in [15] and in [16] was inactive.
As for `CC(C)(C)C(=O)NC(=S)NNC(=O)c1ccc(-c2ccccc2)cc1`, the activation in experiment [1] was 257% (active); in [2], 60% (active); in experiment [10], 35.5% (active); in [12], 147% (active); in [15], 83.6% (active); in [17] it was 308% (active). Also, the result in [3], in [4], in [5], in experiment [6], in experiment [7] and in [8] was inactive. Also, the compound was called inactive in experiment [9], in experiment [11], in [13], in experiment [14], in [16] and in experiment [20]. Besides, the values for the potentiation in [18] and in [19] were 163% (active) and 430% (active), respectively.
Take `O=C(C1CCCN(Cc2ccccc2F)C1)N1CCc2ccccc2C1` (stereo not given): the activation in experiment [1] was 96% (active); in experiment [2], 98% (active); in experiment [10], 56.5% (active); in experiment [12] it was 40.5% (active). For the same compound, the result in experiment [3], in experiment [4], in experiment [5], in [6], in experiment [7] and in experiment [8] was inactive. Moreover, the call in experiment [9], in experiment [11], in experiment [13], in experiment [14], in experiment [15] and in experiment [16] was inactive.
As to `Cc1ccc(NS(=O)(=O)c2ccc(C(=O)N3CC(C)CC(C)C3)cc2)cc1` (stereo not given), the activation in experiment [1] was 103% (active); in [10], 65.5% (active); in experiment [12], 43.8% (active); in [15], 25.6% (active); in experiment [17] it was 138% (active). Further, the outcome in experiment [2], in experiment [3], in experiment [4], in experiment [5], in experiment [6] and in experiment [7] was inactive. The outcome in [8], in [9], in experiment [11], in experiment [13], in experiment [14] and in experiment [16] was inactive. Also, the result in [18], in experiment [19] and in experiment [20] was inactive.
As for `CCCCN(C)CCCNC(=O)CN1N=C(c2ccc(Cl)cc2)CCC1=O`, the outcome in [1], in [2], in [3], in [4], in experiment [5] and in experiment [6] was inactive. In addition, the result in experiment [7], in [8], in experiment [9], in [11], in experiment [13] and in experiment [15] was inactive. The result in [16] was inactive. In addition, the activation in experiment [10] was 30% (active); in experiment [12] it was 16.6% (active). Moreover, the potentiation in experiment [14] was 21.3% (active).
In the case of `Cc1cccc(C)c1OCC(O)CN` (stereo not given), the activation in experiment [1] is 90% (active); in experiment [10], 30.5% (active); in experiment [12], 20.1% (active). The outcome in experiment [2], in experiment [3], in experiment [4], in experiment [5], in experiment [6] and in experiment [7] was inactive. For the same compound, the outcome in experiment [8], in experiment [9], in experiment [11], in [13], in experiment [14] and in [15] was inactive. Also, the outcome in experiment [16] was inactive.

(Values after PubChem BioAssay.)
